Results filed as inconclusive are left out. The source made the active and inactive calls. No rule for the calls is given here.

This experiment in a line: E. coli strain growth, wild-type against H38 humanized mutant – H38 mutant GFP vs wild-type RFP, cherry-pick, dose response (AID 977627). Particulars: E. coli H38 humanized ribosome GFP strain, fluorescence, 24 h; activity: measured here: wild-type RFP strain growth, at 50 µM, stronger effect = lower value; series mostly up to 50 µM.
Take `COC(=O)c1c(NC(=O)CCC(=O)O)sc(Cc2ccccc2)c1C`: the activity was -41.2%.

Take `Cc1noc(C)c1NC(=O)Nc1ccc2c(c1)C(=O)N([C@H](C)CO)C[C@@H](C)[C@@H](CN(C)C(=O)Nc1ccc3c(c1)OCO3)OCCCC[C@@H](C)O2`: the activity is -3.93%.

With `CC1(Cc2ccccc2C#N)C(=O)Nc2cc(-c3ccccc3Cl)ccc21` (stereo not given), the activity was -20%.

In the case of `CCOc1ccccc1NC(=O)c1ccc2ccccc2c1`, the activity was 5.09% and the outcome is “inactive”.

The record behind these values is PubChem BioAssay AID977627 (Broad Institute, 2014).
